MEKK2 mut-MEK5: signal of MEK5 binding to mutant human MEKK2 PB1 domain; percent response, % at 10 µM; bead flow cytometry, Alexa488-MEK5 binding to MEKK2 mutant; hit rate 0.35% among 290,000; in the data active means percent response above about 24%, passing the limit was not always enough
MEKK3 PB1 HTS: MEKK3-MEK5 PB1 interaction, increase or decrease | bead-based flow cytometry, Alexa488-MEK5 binding to MEKK3; actives lie on both sides; 0 = blocked by unlabeled MEK5, 100 = vehicle | binding response (% of control), % at 10 µM | hit rate 1.4% among 290,000 | AID 1529;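 active means binding response more than 3 SD above or below the average of its plate-row segment, actives on both sides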;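 further: Alexa488 bead fluorescence after subtracting the streptavidin-only scavenger bead signal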
NRP1-CendR mod: alters CendR peptide binding to human NRP-1 | hit rate 0.85% among 360,000 | FAM-RPARPAR peptide binding to NRP-1, fluorescence polarization | O14786 | inhibition, % at 25 µM;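 active means inhibition or corrected inhibition above about 18%, plus a signal ratio from 0.5 to 1.5, limit read from the data, passing the limit was not always enough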
Target sequence (O14786 whole entry, looked up): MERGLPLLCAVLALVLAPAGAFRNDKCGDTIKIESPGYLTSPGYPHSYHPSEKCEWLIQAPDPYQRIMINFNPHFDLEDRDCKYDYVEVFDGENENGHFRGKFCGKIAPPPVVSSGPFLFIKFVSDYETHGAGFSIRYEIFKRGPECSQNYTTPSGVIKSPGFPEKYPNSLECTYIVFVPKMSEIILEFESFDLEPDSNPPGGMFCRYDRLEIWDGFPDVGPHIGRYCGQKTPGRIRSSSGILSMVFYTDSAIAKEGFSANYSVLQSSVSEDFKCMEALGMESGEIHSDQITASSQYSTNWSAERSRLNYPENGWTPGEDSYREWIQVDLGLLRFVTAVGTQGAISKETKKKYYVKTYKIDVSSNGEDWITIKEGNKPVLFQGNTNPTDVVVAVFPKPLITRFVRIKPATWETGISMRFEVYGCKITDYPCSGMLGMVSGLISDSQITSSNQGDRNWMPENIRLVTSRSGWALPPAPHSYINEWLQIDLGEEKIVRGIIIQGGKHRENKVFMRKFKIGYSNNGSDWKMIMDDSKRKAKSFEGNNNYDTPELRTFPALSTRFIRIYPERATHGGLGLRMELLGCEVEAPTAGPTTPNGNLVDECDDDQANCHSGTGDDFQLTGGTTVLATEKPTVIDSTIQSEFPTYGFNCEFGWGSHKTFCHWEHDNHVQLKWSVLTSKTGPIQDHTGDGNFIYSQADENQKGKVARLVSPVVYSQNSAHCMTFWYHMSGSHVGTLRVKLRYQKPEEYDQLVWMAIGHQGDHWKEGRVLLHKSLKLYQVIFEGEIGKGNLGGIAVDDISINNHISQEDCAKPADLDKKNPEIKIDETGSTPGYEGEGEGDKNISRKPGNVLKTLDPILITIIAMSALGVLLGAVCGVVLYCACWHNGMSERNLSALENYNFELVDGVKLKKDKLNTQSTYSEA
SKN-1 block: C. elegans SKN-1 inhibition. C. elegans VP596 Pgst-4::GFP/RFP ratio, acrylamide-induced, 24 h. inhibition, % at 21.8 µM. hit rate 0.49% among 360,000. AID 624304;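 active means interference check ratio from 0.5 to 1.5 plus GFP to RFP signal ratio inhibition reaching or exceeding a fixed threshold, cut at about 30% in these data, passing the limit was not always enough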
MEKK2 WT-MEK5: raises or lowers MEK5 binding to wildtype human MEKK2 PB1 domain; binding response (% of control), % at 10 µM; bead flow cytometry, Alexa488-MEK5 binding to MEKK2 WT; actives lie on both sides; Q9Y2U5; hit rate 1.1% among 290,000; in the data active means binding response below about 67% or above about 130%
MEKK2wt confirm: raises or lowers MEK5 binding to wildtype human MEKK2, retest; shares compounds with MEKK3 PB1 HTS; hit rate 2.4% among 5,900; bead flow cytometry, Alexa488-MEK5 binding to MEKK2 WT; actives lie on both sides; binding response (% of control), % at 10 µM; AID 1892; in the data active means binding response below about 16% or above about 210%; inactive means in between
MEKK2mut-MEK5: signal of MEK5 binding to mutant human MEKK2, retest | shares compounds with MEKK3 PB1 HTS | bead flow cytometry, Alexa488-MEK5 binding to MEKK2 mutant | percent response, % at 10 µM | hit rate 2% among 5,900 | AID 1893; in the data active means percent response mostly above about 71%, no sharp cut-off; inactive means mostly below about 38%;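 further: higher means compound restores mutant binding toward wildtype level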
MEKK3-MEK5 inh: confirmation of inhibitors of MEK5 binding to human MEKK3. shares compounds with MEKK3 PB1 HTS. bead flow cytometry, Alexa488-MEK5 binding to MEKK3; active compounds read low. binding response (% of control), % at 10 µM. hit rate 1.8% among 5,900. AID 1894;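 active means binding response below 72% of control, or above a set upper limit, though filed actives all read lower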;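 further: 100% = DMSO only wells and 0% = binding blocked by excess unlabeled MEK5; lower values mean stronger disruption of MEK5 binding to MEKK3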
* = called active by the depositor; / = not tested or not shown; + = active, no number; [ ] = remark or other dose. This is a sample that favours compounds with a hit; in the whole collection about 3.2% have one here.

SMILES	MEKK2 mut-MEK5	MEKK3 PB1 HTS	NRP1-CendR mod	SKN-1 block	MEKK2 WT-MEK5	MEKK2wt confirm	MEKK2mut-MEK5	MEKK3-MEK5 inh
COc1ccc(NC(=O)CSc2ncccn2)cc1S(=O)(=O)N1CCCCC1	/	/	2	-26	/	/	/	/
O=C(CN1C(=O)/C(=C/c2cccc(Br)c2)SC1=S)N1CCCC1	1	153*	4	4	112	100	0	97
CCC(=O)Nc1ccc(Cl)c(NC(=S)NC(=O)COc2ccccc2)c1	2	102	6	-10	98	/	/	/
CCc1ccc(NC(=S)NC(=O)CC(C)C)cc1	1	148*	8	6	110	104	11	108
CCc1ccc(OCC(=O)Oc2ccc([N+](=O)[O-])cc2)cc1	-15	39*[inhibitor]	1	-1	50*[inhibitor]	110	12	105
COc1ccc(S(=O)(=O)N2CCC(C(=O)Oc3ccc(C)cc3)CC2)cc1OC	/	/	6	13	/	/	/	/
O=C(Cn1cccc1C(=O)c1ccccc1)NCCN1CCCCCC1	25*	115	15	7	171*	157	30	104
COc1ccc(CNC(=O)CSCc2ccccc2Cl)cc1	1	128*	6	-2	105	103	0	103
CCN(CC)CCCN(C(=O)c1ccco1)c1nc(-c2ccc(Cl)cc2)cs1	39*	108	-2	-22	169*	158	29	108
Cc1noc(NC(=O)c2ccccc2Cl)c1C#N	12	102	5	-9	103	/	/	/
CCCNC(=O)c1cc(C2CCCN(C(=O)c3ccccc3)C2)on1 (stereo not drawn)	/	/	4	-9	/	/	/	/
Cc1cccc(C)c1OCCOCCN1CCN(C)CC1	6	105	11	-9	145*	121	16	102
O=C1c2ccccc2N2C(=O)c3ccccc3C2N1Cc1ccccc1 (stereo not drawn)	32	130*	-4	-8	112	103	-3	102
COc1ccccc1CCc1nnc(CCC(=O)NC(C)Cn2nc(C)cc2C)o1 (stereo not drawn)	-18	37*[inhibitor]	5	10	50	104	4	107
Cc1[nH]c2ccccc2c1CN1CCC(Cc2ccccc2)CC1	30	103	5	-13	145*	138	28	107
O=C1c2ccccc2C(=O)N1OCCOCCOCCBr	-26	1.0*[inhibitor]	-4	-7	-2.0*[inhibitor]	102	2	102
O=C(NCCCc1ccccc1)C1CCN(c2nnc(-n3cccc3)s2)CC1	3	104	2	-3	105	/	/	/
CCOC(=O)c1cc(C#N)c(SCC(=O)c2cc(C#N)c(SC)nc2C)[nH]c1=O	-14	74*[inhibitor]	-33	3	80	102	-4	101
CCCCC(CCc1ccccn1)C(=O)c1ccccc1 (stereo not drawn)	/	/	17	10	/	/	/	/
O=C(COC(=O)C1CC(=O)N(c2ccc3c(c2)OCCO3)C1)NC1CCCc2ccccc21 (stereo not drawn)	0	101	5	-9	100	/	/	/
CC(C)CNC(=S)Nc1ccccc1F	0	94	3	9	104	/	/	/
CCc1ccccc1Nc1nc(N)nc(COC(=O)CCC(=O)c2ccc(F)cc2)n1	/	/	-10	-2	/	/	/	/
O=C(c1cccc([N+](=O)[O-])c1)N1CCN(c2ncccn2)CC1	32*	106	5	-7	98	101	-4	100
CC1CCN(S(=O)(=O)c2ccc(NC(=O)Cc3ccccc3)cc2)CC1	-40	0.0*[inhibitor]	-3	-5	-5.0*[inhibitor]	100	-4	99
CC(C)=N/N=C(/c1ccc([N+](=O)[O-])cc1)C12CN3CN(CN(C3)C1)C2	+	148*	13	1	/	100	-6	103
SMILES	MEKK2 mut-MEK5	MEKK3 PB1 HTS	NRP1-CendR mod	SKN-1 block	MEKK2 WT-MEK5	MEKK2wt confirm	MEKK2mut-MEK5	MEKK3-MEK5 inh
Cc1ccccc1-c1cnc(C(O)c2ccc(-c3ccccc3)cc2)[nH]1 (stereo not drawn)	/	/	22	23	/	/	/	/
COCCCN1C(=O)C(=O)/C(=C(/O)c2ccc(S(=O)(=O)N3CCOCC3)cc2)C1c1cccc(Cl)c1 (stereo not drawn)	2	104	11	-4	109	/	/	/
COc1ccccc1S(=O)(=O)N1CCNC(=O)C1	/	/	-7	9	/	/	/	/
COc1ccccc1C1CCN(Cc2ccc3ccccc3c2)CC1	36*	106	-4	-8	138*	135	12	100
Cc1cc2c(=O)n(Cc3ccco3)c(SCC(=O)N3CCCc4ccccc43)nc2s1	-2	98	1	0	93	/	/	/
Cc1nc2ccc(NC(=O)c3nn(CC(C)C)c(=O)c4ccccc34)cc2s1	0	148*	0	18	108	94	-3	98
Cc1cc(Cl)ccc1NC(=O)CCCN1C(=O)CCC1=O	4	102	-4	7	104	/	/	/
O=C(CCNC(=O)OCc1ccccc1)NC1CCCCC1	3	135*	3	1	105	94	3	100
Cc1noc(C)c1COc1ccccc1C(=O)NCc1ccco1	/	/	-3	9	/	/	/	/
CN(c1ccccc1)c1nc(N2CCCC2)nc(-n2ccnc2)n1	15	116	-6	14	134*	104	1	102
COc1ncccc1-c1ccc2nncn2c1	/	/	-3	13	/	/	/	/
O=C(Cc1ccc2cccnc2c1)c1ccc(O)cc1O	-27	2.0*[inhibitor]	-1	-5	-1.0*[inhibitor]	91	-7	89
CC(=O)NC(C)(c1ccccc1)c1nc(-c2csc3ccccc23)cs1 (stereo not drawn)	/	/	20	19	/	/	/	/
C(=C\c1ccccc1)/C=N/Nc1nncc(-c2ccccc2)n1	0	131*	/	/	109	100	-1	100
N#Cc1ccc(CSc2nc(N)cc(N)n2)cc1	0	97	-3	3	103	/	/	/
CCCN(CCC)C(=O)c1cc2c(=O)n3cccc(C)c3nc2s1	3	103	2	-3	99	/	/	/
O=C(COc1c(F)c(F)cc(F)c1F)NC(=O)NC1CCCC1	-8	56*[inhibitor]	0	-2	60	101	5	100
COc1ccc(NC(=S)N(Cc2cccc(Br)c2)CC2CCC(C(=O)O)CC2)cc1 (stereo not drawn)	3	103	10	-7	102	/	/	/
